Common to all, as to assay: cross-link between two proteins; cross-linking mass spectrometry
Experiment [1] addresses Intersectin-1 (UniProt Q9Z0R4).
In experiment [2] the target is Kinesin heavy chain isoform 5C (UniProt P28738).
Experiment [3] concerns the target Kinesin light chain 2 (UniProt O88448).
Experiment [4] addresses Lanosterol 14-alpha demethylase (UniProt Q16850).
The target of experiment [5] is Lysocardiolipin acyltransferase 1 (UniProt Q6UWP7).
Experiment [6] addresses Limbic system-associated membrane protein (UniProt Q8BLK3).
Experiment [7] concerns the target Melanoma inhibitory activity protein 2 (UniProt Q91ZV0).
Experiment [8] has as its target Microtubule-associated protein 1A (UniProt Q9QYR6).
In experiment [9] the target is Mitochondrial import inner membrane translocase subunit TIM16 (UniProt Q9Y3D7).
Experiment [10] addresses Mitochondrial import inner membrane translocase subunit Tim9 (UniProt Q9Y5J7).
The target of experiment [11] is Monocarboxylate transporter 1 (UniProt P53985).
The target in experiment [12] is Myosin light chain 6B (UniProt Q8CI43).
Sequence of Myosin light chain 6B (Q8CI43 whole entry): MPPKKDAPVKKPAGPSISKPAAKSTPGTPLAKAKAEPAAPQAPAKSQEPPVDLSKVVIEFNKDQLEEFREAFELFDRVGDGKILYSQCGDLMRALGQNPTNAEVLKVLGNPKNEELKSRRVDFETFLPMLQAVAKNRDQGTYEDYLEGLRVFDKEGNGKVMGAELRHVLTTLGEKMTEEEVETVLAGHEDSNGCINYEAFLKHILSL
For experiment [13], the target named is Myosin-14 (UniProt Q6URW6).
In experiment [14] the target is Myosin-9 (UniProt Q8VDD5).
The target in experiment [15] is NADPH:adrenodoxin oxidoreductase, mitochondrial (UniProt P22570).
The target in experiment [16] is Neurofascin (UniProt Q810U3).
Experiment [17] deals with Neuronal pentraxin receptor (UniProt Q99J85).
The target in experiment [18] is Neuronal-specific septin-3 (UniProt Q9Z1S5).
Sequence of Neuronal-specific septin-3 (Q9Z1S5 whole entry): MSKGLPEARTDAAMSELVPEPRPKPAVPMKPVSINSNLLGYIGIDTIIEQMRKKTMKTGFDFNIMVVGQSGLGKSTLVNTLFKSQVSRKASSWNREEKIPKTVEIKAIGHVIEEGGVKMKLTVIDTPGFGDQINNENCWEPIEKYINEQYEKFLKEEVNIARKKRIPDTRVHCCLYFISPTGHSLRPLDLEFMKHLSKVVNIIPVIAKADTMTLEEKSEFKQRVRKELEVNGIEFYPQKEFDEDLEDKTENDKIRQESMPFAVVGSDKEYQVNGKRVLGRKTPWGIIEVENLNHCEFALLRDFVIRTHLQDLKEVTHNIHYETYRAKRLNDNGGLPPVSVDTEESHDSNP
The target in experiment [19] is Septin-11 (UniProt Q8C1B7).
Experiment [20] concerns the target Septin-6 (UniProt Q9R1T4).
Experiment [21] concerns the target Septin-8 (UniProt Q8CHH9).
Experiment [22] concerns the target Septin-9 (UniProt Q80UG5).
Experiment [23] concerns the target Neutral alpha-glucosidase AB (UniProt Q14697).
The target in experiment [24] is Non-POU domain-containing octamer-binding protein (UniProt Q99K48).
In experiment [25] the target is Non-selective voltage-gated ion channel VDAC2 (UniProt P45880).
Experiment [26] addresses Non-selective voltage-gated ion channel VDAC3 (UniProt Q9Y277).
Experiment [27] has as its target Nucleosome assembly protein 1-like 4 (UniProt Q78ZA7).
The target in experiment [28] is Osteopetrosis-associated transmembrane protein 1 (UniProt Q86WC4).
Experiment [29] has as its target Peptidyl-prolyl cis-trans isomerase B (UniProt P23284).
Experiment [30] deals with Peroxiredoxin-2 (UniProt Q61171).
Experiment [31] deals with Peroxiredoxin-4 (UniProt Q13162).
The target of experiment [32] is Peroxisomal bifunctional enzyme (UniProt Q08426).
Experiment [33] addresses Phosphoglycerate mutase 1 (UniProt Q9DBJ1).
Experiment [34] has as its target Plasma membrane calcium-transporting ATPase 4 (UniProt Q6Q477).
Experiment [35] has as its target Polymerase delta-interacting protein 2 (UniProt Q9Y2S7).
Experiment [36] addresses Potassium voltage-gated channel subfamily A member 2 (UniProt P63141).
Experiment [37] deals with Prefoldin subunit 5 (UniProt Q99471).
In experiment [38] the target is Prostaglandin E synthase 2 (UniProt Q9H7Z7).
The target of experiment [39] is Proteasome activator complex subunit 2 (UniProt P97372).
Sequence of Proteasome activator complex subunit 2 (P97372 whole entry, one chain of several): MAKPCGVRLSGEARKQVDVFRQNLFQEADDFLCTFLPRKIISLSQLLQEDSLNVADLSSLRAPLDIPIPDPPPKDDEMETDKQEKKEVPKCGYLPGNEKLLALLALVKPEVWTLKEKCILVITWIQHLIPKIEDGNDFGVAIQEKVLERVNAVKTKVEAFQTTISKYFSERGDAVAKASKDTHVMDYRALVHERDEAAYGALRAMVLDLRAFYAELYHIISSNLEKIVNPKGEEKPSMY
The target in experiment [40] is Proteasome subunit alpha type-6 (UniProt P60900).
The target in experiment [41] is Proteasome subunit alpha type-6 (UniProt Q9QUM9).
For experiment [42], the target named is Proteasome subunit alpha type-7 (UniProt Q9Z2U0).
Experiment [43] concerns the target Proteasome subunit beta type-4 (UniProt P99026).
For experiment [44], the target named is Proteasome subunit beta type-7 (UniProt P70195).
Experiment [45] concerns the target Putative protein FAM10A5 (UniProt Q8NFI4).
The target in experiment [46] is RCC1-like G exchanging factor-like protein (UniProt Q96I51).
The target of experiment [47] is Radixin (UniProt P35241).
Sequence of Radixin (P35241 whole entry): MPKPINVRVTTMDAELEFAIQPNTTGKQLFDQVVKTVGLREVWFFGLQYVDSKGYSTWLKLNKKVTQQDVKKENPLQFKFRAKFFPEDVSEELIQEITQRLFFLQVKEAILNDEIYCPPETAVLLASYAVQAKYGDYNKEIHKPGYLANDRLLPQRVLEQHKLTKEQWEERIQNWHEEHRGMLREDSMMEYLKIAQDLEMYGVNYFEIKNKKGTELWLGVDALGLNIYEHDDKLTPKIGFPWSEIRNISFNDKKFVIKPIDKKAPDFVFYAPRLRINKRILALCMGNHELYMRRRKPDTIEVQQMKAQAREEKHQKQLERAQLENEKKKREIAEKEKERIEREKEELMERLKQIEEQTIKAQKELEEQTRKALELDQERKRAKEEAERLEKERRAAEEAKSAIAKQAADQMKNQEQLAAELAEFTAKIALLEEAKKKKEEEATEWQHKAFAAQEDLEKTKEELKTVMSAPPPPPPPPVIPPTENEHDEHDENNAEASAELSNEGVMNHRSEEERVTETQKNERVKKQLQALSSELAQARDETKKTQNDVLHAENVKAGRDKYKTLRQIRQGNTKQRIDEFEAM
In experiment [48] the target is Ragulator complex protein LAMTOR3 (UniProt Q9UHA4).
Sequence of Ragulator complex protein LAMTOR3 (Q9UHA4 whole entry, one chain of several): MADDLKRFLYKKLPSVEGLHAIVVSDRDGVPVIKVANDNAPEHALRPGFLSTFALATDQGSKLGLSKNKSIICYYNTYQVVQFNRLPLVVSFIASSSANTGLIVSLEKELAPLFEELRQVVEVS
Experiment [49] concerns the target Ras-related protein Rab-3A (UniProt P63011).

Sequence of Membrane-associated progesterone receptor component 1, O00264 (O00264 whole entry): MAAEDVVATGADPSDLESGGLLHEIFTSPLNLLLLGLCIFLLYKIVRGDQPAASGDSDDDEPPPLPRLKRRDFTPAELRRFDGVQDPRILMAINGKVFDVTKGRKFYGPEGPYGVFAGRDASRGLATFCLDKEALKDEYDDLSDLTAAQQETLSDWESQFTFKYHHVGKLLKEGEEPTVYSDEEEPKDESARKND
Sequence of Microtubule-associated protein 1A (Q9QYR6 whole entry): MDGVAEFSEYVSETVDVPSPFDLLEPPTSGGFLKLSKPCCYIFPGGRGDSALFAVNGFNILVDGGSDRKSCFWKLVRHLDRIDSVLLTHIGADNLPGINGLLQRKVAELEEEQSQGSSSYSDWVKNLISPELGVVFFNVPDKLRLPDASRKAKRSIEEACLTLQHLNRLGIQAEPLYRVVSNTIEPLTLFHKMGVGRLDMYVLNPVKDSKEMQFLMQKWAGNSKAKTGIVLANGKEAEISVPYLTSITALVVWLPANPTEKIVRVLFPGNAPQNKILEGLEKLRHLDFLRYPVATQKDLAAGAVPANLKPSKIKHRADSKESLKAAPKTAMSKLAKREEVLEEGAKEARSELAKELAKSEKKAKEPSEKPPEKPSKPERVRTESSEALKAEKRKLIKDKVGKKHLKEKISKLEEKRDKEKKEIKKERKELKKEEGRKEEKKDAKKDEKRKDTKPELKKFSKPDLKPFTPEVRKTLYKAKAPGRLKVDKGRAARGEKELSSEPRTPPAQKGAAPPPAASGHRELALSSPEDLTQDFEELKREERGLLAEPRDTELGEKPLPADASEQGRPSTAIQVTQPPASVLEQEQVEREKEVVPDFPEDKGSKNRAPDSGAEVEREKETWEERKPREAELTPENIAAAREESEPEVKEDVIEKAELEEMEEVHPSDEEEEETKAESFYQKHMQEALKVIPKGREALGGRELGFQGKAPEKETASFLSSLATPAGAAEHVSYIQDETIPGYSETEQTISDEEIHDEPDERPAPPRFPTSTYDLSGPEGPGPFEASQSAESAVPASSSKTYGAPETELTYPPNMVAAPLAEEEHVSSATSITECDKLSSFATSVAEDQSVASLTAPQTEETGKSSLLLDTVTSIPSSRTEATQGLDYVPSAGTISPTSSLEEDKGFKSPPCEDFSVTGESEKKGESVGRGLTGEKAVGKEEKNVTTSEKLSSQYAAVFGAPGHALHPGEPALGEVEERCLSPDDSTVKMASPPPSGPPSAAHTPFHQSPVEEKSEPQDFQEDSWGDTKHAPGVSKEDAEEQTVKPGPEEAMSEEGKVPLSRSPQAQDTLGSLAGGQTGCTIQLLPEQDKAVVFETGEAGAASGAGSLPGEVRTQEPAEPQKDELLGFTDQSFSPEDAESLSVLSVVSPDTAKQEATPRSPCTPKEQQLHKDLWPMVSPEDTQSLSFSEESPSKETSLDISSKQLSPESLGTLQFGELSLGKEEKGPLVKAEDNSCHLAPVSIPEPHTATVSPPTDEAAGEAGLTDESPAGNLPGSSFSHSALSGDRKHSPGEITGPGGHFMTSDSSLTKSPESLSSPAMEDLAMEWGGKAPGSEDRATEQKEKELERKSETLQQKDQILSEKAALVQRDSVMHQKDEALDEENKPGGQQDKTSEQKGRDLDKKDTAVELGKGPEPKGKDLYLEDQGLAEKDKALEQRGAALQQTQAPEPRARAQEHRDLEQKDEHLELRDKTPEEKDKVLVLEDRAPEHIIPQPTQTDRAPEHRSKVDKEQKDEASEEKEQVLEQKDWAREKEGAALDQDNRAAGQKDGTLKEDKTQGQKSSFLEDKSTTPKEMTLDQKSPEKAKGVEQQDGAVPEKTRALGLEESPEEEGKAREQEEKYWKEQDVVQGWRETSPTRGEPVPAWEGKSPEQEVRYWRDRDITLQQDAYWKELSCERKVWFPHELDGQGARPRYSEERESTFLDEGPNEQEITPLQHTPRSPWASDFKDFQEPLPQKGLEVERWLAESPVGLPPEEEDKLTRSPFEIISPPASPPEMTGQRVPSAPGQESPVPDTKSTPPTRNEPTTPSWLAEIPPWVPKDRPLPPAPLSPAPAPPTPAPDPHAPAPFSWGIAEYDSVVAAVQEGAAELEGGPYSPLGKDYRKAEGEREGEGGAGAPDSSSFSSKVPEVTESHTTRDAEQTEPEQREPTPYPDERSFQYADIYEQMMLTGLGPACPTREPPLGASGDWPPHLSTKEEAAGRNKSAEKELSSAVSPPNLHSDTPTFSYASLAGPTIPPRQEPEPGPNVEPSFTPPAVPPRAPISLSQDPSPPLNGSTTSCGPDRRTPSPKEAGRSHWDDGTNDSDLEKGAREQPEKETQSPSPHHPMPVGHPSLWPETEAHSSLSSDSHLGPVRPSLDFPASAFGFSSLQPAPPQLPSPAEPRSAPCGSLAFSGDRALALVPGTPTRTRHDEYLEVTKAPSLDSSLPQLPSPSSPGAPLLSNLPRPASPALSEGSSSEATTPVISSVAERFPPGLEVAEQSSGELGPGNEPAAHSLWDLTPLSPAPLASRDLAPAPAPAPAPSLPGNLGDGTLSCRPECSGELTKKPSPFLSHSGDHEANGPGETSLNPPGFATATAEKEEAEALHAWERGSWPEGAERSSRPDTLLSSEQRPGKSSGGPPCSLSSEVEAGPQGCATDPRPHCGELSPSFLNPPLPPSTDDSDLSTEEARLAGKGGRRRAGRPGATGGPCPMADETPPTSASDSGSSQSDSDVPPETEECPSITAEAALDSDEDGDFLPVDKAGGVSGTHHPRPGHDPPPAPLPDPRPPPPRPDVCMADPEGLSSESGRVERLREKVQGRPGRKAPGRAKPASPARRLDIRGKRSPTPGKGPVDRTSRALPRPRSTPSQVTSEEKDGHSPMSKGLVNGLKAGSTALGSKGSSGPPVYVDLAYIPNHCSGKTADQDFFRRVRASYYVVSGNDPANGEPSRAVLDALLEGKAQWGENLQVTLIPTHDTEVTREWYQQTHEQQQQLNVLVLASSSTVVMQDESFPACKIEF
Sequence of Septin-6 (Q9R1T4 whole entry): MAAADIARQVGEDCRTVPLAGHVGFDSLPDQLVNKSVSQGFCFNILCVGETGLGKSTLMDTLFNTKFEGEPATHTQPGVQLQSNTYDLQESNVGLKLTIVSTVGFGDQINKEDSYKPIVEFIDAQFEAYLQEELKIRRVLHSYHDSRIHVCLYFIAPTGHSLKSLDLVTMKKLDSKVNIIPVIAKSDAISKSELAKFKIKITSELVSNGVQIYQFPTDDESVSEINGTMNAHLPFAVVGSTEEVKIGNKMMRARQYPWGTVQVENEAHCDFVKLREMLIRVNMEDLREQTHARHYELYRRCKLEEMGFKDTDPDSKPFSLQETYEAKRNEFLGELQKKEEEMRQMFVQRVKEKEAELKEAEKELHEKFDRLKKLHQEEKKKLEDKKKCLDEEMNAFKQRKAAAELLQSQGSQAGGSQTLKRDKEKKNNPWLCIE
Sequence of Mitochondrial import inner membrane translocase subunit TIM14, Q96DA6 (Q96DA6 whole entry): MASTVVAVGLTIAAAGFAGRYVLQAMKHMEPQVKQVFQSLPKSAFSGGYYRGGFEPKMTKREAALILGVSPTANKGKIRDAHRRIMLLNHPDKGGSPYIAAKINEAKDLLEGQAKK

As for “Epidermal growth factor receptor substrate 15-like 1, Q60902”, the “listed as a hit” value in experiment [1] is “yes”.
Take Kinesin light chain 1, O88447: the “listed as a hit” value in experiment [2] and in experiment [3] was “yes” throughout.
Consider “Membrane-associated progesterone receptor component 1, O00264”, for which the “listed as a hit” value in [4] and in [5] was “yes” throughout.
For Rho-associated protein kinase 2, P70336, the “listed as a hit” value in experiment [6] was “yes”.
For “Transport and Golgi organization protein 1 homolog, Q8BI84”, the “listed as a hit” value in [7] is “yes”.
“Microtubule-associated protein 1B, P14873”: the “listed as a hit” value in experiment [8] was “yes”.
On to “Mitochondrial import inner membrane translocase subunit TIM14, Q96DA6”, for which the “listed as a hit” value in experiment [9] was “yes”.
Consider “Mitochondrial import inner membrane translocase subunit Tim22, Q9Y584”, for which the “listed as a hit” value in [10] is recorded as “yes”.
Regarding Basigin, P35613, the “listed as a hit” value in [11] is “yes”.
With Myosin-10, Q61879, the “listed as a hit” value in experiment [12], in experiment [13] and in experiment [14] was “yes” in each case.
Consider “Dihydrolipoyl dehydrogenase, mitochondrial, P09622”, for which the “listed as a hit” value in experiment [15] is reported as “yes”.
Turning to Contactin-associated protein 1, O54991, the “listed as a hit” value in [16] is “yes”.
In the case of Neuronal pentraxin-1, Q62443, the “listed as a hit” value in experiment [17] is “yes”.
Turning to Septin-7, O55131, the “listed as a hit” value in experiment [18], in experiment [19], in [20], in experiment [21] and in experiment [22] was “yes” in each case.
For the substance Calreticulin, P27797, in experiment [23], the “listed as a hit” value was “yes”.
As for “Splicing factor, proline- and glutamine-rich, Q8VIJ6”, the “listed as a hit” value in experiment [24] is “yes”.
Regarding Hexokinase-1, P19367, the “listed as a hit” value in experiment [25] is recorded as “yes”.
For the substance “Non-selective voltage-gated ion channel VDAC2, P45880”, the “listed as a hit” value in experiment [26] is listed as “yes”.
“Nucleosome assembly protein 1-like 1, P28656”: in experiment [27], the “listed as a hit” value is listed as “yes”.
Take “H(+)/Cl(-) exchange transporter 7, P51798”: the “listed as a hit” value in experiment [28] is “yes”.
Regarding Protein disulfide-isomerase A4, P13667, the “listed as a hit” value in experiment [29] is “yes”.
Consider Peroxiredoxin-1, P35700, for which the “listed as a hit” value in experiment [30] is “yes”.
On to Peroxiredoxin-1, Q06830, for which the “listed as a hit” value in experiment [31] is on record as “yes”.
As for Catalase, P04040, the “listed as a hit” value in experiment [32] was “yes”.
Consider Phosphoglycerate mutase 2, O70250, for which the “listed as a hit” value in experiment [33] is “yes”.
In the case of “Plasma membrane calcium-transporting ATPase 1, G5E829”, the “listed as a hit” value in experiment [34] is listed as “yes”.
Regarding “ATP-dependent clpX-like chaperone, mitochondrial, O76031”, the “listed as a hit” value in experiment [35] is recorded as “yes”.
Turning to “Voltage-gated potassium channel subunit beta-2, P62482”, in experiment [36], the “listed as a hit” value was “yes”.
Regarding Prefoldin subunit 1, O60925, the “listed as a hit” value in [37] is reported as “yes”.
Turning to “Glycerol-3-phosphate dehydrogenase, mitochondrial, P43304”, the “listed as a hit” value in experiment [38] was “yes”.
In the case of “Proteasome activator complex subunit 1, P97371”, the “listed as a hit” value in experiment [39] was “yes”.
For Proteasome subunit alpha type-2, P25787, the “listed as a hit” value in experiment [40] is reported as “yes”.
Consider Proteasome subunit alpha type-2, P49722, for which the “listed as a hit” value in experiment [41] is reported as “yes”.
Turning to Proteasome subunit alpha type-4, Q9R1P0, the “listed as a hit” value in [42] is “yes”.
Turning to Proteasome subunit beta type-7, P70195, in [43], the “listed as a hit” value is reported as “yes”.
With Proteasome subunit beta type-1, O09061, in [44], the “listed as a hit” value is reported as “yes”.
As to Hsc70-interacting protein, P50502, the “listed as a hit” value in experiment [45] is given as “yes”.
As for “Nucleoside diphosphate kinase 6, mitochondrial, O75414”, the “listed as a hit” value in experiment [46] is on record as “yes”.
As for Moesin, P26038, the “listed as a hit” value in experiment [47] is on record as “yes”.
On to “ADP-ribosylation factor-like protein 8B, Q9NVJ2”, for which, in experiment [48], the “listed as a hit” value is given as “yes”.
For the substance Ras-related protein Rab-3C, P62823, the “listed as a hit” value in experiment [49] is given as “yes”.

For the origin of these results see PMC11024108.
